Data from the supplement of paper PMC11732987, “Enantioselective OTUD7B fragment discovery through chemoproteomics screening and high-throughput optimisation” (Communications Chemistry, 2025).

What was measured:
Assay in all cases: log2 ratio of Biotin-Ahx-Ub-VS probe labelling (fragment/DMSO); higher = less target engagement (more negative = stronger competition), active = hit call of the paper (q ≤ 0.05, log2 ratio ≤ -1)
Details in all cases: compound concentration: 200 uM; treatment time: 3 h
USP19 = molecular target: T1, USP19 (UniProt O94966)
T1 sequence (whole entry): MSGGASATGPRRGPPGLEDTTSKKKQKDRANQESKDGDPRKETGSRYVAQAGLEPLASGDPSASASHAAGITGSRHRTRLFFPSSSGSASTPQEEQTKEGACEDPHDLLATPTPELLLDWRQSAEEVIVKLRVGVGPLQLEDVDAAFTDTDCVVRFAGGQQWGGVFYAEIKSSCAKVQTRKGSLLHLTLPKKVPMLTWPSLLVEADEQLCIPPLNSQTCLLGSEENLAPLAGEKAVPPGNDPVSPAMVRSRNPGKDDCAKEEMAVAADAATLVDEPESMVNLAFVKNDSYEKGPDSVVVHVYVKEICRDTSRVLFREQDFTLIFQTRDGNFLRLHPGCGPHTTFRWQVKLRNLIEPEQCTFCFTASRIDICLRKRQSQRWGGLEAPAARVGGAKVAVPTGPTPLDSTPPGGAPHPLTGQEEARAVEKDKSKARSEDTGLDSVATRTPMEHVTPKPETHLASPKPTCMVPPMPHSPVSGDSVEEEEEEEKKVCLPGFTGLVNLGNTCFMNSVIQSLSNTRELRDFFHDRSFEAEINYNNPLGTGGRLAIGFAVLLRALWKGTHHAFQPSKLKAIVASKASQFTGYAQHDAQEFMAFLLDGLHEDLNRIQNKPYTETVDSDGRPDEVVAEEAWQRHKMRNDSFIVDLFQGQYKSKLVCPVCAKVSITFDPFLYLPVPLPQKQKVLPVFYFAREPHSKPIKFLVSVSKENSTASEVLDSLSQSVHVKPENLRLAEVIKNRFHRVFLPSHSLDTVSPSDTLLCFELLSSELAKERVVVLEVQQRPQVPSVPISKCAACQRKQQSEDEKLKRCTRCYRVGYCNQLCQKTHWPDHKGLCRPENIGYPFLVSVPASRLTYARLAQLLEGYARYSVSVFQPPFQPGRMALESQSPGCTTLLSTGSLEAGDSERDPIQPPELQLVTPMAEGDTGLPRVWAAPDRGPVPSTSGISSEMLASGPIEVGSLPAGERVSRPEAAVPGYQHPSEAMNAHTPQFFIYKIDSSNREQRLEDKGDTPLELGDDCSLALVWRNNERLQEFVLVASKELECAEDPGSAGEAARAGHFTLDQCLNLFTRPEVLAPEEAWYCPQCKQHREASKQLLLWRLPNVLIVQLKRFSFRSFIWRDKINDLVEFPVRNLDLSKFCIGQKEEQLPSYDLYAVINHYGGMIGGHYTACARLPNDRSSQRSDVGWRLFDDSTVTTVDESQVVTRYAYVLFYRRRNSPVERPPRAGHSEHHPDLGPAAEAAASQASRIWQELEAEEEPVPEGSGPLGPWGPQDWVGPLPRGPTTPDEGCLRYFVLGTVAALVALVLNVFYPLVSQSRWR
In short: (§1)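 Labelled DUBs were enriched with NeutrAvidin, digested with LysC and trypsin, and run by diaPASEF LC-MS/MS. The labelling used Biotin-Ahx-Ub-VS at 0.5 µM final for 1 h on HEK293T lysate (495 µg per sample) previously treated in triplicate with fragment at 200 µM or vehicle for 3 h. Values are average log2 fragment/vehicle ratios by unpaired t-test on global-median-normalised Spectronaut quantities of proteins with ≥2 unique peptides.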

USP22 = molecular target: T2, USP22 (UniProt Q9UPT9)
T2 sequence (whole entry): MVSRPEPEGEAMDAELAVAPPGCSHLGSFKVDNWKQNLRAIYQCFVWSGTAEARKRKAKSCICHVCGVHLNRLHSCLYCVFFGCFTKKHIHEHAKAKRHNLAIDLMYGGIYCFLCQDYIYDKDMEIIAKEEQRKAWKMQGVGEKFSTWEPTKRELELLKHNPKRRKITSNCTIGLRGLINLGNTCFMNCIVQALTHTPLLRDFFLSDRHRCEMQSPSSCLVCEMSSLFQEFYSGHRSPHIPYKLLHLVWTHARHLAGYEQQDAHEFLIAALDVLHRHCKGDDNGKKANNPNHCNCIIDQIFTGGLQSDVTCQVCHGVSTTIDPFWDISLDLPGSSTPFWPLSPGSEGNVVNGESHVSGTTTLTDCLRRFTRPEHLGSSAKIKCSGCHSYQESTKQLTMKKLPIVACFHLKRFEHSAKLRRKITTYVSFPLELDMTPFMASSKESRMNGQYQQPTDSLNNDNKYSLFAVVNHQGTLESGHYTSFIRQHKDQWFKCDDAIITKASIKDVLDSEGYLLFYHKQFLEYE
In short: as §1

USP24 = USP24 (UniProt Q9UPU5)
Chain of USP24 (Q9UPU5 whole entry): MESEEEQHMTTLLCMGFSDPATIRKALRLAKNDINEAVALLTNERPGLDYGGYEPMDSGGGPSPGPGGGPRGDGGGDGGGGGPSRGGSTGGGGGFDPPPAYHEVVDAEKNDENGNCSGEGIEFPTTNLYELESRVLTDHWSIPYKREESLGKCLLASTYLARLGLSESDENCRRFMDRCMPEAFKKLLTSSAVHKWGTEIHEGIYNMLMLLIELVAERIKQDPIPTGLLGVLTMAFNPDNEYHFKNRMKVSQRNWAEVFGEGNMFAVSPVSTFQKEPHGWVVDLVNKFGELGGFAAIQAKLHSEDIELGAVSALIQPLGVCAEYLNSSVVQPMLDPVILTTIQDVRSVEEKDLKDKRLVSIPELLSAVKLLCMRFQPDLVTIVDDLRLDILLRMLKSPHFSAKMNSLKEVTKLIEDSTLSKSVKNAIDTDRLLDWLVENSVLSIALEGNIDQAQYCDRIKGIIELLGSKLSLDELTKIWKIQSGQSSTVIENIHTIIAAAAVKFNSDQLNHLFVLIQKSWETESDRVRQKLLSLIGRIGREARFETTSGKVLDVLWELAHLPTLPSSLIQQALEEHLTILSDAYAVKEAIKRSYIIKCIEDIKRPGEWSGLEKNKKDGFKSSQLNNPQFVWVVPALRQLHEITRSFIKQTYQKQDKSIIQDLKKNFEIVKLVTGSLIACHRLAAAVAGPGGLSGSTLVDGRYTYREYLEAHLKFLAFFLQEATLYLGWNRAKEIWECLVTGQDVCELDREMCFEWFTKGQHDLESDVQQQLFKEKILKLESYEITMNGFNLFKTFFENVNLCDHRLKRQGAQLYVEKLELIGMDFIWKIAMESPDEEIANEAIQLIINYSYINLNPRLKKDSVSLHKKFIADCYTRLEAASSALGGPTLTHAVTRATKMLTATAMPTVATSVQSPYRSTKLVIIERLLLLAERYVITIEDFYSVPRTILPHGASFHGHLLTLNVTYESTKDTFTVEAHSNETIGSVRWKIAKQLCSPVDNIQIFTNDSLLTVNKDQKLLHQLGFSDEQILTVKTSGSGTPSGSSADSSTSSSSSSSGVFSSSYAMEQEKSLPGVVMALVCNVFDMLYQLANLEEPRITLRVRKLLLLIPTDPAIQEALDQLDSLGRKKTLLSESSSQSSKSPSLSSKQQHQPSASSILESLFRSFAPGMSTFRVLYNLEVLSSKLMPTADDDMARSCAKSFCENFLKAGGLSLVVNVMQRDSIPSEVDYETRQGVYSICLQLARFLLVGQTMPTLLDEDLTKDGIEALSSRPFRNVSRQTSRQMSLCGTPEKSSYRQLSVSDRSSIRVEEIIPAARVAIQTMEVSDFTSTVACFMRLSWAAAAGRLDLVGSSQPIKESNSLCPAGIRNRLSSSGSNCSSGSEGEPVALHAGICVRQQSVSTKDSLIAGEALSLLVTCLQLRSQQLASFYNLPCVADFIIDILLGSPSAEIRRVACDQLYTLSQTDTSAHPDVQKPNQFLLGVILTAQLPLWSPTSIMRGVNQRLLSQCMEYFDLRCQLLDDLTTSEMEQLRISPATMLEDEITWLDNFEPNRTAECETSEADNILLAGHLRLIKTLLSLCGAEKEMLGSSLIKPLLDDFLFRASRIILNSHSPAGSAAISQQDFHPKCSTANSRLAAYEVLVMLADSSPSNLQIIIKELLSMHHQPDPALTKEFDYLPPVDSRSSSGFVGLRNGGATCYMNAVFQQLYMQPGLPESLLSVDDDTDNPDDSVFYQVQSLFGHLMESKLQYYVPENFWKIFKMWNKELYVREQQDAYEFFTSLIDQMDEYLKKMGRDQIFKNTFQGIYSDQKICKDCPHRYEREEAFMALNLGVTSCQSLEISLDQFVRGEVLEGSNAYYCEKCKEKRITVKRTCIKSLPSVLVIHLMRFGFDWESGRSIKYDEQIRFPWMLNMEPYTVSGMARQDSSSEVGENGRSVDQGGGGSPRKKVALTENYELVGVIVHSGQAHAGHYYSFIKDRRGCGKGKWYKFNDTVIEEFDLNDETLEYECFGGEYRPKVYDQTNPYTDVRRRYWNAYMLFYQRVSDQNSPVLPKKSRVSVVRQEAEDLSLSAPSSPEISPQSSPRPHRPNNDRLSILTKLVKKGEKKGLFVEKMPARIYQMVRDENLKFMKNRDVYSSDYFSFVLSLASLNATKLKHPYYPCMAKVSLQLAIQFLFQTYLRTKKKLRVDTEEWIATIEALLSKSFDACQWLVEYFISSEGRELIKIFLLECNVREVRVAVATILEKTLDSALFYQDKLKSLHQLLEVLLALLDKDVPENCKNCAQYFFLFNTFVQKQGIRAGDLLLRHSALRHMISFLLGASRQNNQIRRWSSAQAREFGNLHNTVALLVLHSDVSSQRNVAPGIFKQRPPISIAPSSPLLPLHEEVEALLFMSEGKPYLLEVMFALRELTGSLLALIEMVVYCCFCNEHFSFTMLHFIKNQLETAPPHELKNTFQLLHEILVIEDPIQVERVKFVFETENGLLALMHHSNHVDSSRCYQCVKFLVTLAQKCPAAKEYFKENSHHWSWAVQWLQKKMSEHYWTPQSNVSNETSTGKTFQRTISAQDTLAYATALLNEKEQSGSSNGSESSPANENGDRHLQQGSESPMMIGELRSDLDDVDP
In short: as §1

USP25 = molecular target: T3, USP25 (UniProt Q9UHP3)
T3 sequence (whole entry): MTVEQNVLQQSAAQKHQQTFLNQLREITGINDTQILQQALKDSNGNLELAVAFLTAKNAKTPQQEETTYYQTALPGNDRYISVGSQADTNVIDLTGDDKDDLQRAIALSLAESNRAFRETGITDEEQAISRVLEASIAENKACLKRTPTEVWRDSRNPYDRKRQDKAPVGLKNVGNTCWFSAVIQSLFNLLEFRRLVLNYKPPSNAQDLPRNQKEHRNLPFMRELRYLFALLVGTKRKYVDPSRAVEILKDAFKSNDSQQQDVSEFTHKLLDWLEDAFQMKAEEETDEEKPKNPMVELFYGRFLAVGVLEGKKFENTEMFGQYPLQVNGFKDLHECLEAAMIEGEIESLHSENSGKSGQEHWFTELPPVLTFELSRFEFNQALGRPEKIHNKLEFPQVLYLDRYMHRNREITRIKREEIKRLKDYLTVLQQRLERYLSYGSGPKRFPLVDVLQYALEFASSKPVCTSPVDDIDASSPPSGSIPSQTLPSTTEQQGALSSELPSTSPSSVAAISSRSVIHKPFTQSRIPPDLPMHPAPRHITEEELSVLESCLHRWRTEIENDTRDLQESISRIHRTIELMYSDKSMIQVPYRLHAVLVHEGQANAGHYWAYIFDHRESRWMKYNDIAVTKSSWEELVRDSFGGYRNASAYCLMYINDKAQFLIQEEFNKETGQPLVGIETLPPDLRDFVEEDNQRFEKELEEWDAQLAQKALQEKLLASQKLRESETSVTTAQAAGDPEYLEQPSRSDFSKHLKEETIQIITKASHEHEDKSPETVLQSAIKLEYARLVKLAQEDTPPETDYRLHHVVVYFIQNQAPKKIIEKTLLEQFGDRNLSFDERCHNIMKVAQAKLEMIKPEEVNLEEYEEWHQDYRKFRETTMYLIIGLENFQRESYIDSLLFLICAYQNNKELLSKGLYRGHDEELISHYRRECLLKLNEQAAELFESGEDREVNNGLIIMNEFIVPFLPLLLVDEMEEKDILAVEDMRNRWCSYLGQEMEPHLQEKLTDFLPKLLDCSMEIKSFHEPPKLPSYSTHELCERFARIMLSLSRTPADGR
In short: as §1

USP28 = molecular target: T4, USP28 (UniProt Q96RU2)
T4 sequence (whole entry): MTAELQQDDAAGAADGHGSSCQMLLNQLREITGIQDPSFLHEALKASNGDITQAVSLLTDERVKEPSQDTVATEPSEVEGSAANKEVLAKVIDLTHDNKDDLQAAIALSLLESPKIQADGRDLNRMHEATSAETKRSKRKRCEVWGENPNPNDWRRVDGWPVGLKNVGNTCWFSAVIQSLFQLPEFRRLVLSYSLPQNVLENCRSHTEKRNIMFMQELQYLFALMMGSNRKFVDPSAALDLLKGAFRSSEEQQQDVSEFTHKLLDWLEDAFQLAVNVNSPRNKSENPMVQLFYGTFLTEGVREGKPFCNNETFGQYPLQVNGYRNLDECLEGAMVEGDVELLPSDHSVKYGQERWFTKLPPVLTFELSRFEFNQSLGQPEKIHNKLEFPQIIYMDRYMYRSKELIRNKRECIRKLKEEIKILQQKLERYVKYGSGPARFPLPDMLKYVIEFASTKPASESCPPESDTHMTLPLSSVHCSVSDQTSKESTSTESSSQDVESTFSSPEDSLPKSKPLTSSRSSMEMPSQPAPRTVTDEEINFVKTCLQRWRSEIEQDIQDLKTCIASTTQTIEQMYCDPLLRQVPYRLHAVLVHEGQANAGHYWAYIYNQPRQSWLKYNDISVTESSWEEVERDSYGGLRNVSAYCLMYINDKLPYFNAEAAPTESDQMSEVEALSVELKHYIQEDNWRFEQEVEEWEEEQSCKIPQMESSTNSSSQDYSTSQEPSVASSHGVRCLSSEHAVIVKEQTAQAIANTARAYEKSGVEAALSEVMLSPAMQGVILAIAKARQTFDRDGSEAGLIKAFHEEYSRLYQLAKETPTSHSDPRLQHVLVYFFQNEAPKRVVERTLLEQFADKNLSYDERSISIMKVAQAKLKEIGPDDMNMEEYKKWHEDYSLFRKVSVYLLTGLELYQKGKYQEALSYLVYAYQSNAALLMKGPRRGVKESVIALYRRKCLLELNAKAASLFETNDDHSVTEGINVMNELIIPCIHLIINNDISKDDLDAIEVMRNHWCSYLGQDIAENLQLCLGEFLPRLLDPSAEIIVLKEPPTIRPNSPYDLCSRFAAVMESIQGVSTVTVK
In short: as §1

Measured: log2 ratio of Biotin-Ahx-Ub-VS probe labelling

Cc1ncc2c(n1)CCN(C(=O)CCl)C2
inactive: USP19 -0.479 | USP22 -0.119 | USP24 -0.198 | USP25 -0.361 | USP28 -0.688
